Compound activity: PubChem, National Center for Advancing Translational Sciences (NCATS)
The entries come from a sample that favours hits as a whole.
Marburg entry inh = qHTS for inhibitors of binding or entry into cells for Marburg Virus; Marburg virus pseudotyped entry inhibition, cell reporter; Potency, µM (highest dose often 37.8 µM), most hits filed as inhibitors; 1.8% of 300,000 active; calls by dose curve; tested in HEK293 cells
AMA1-RON2 inh = qHTS for Inhibitors of AMA1-RON; Towards Development of Antimalarial Drug Lead: Primary Screen | AlphaScreen AMA1-biotinylated RON2 peptide binding | Potency, µM (series often up to 58.2 µM), usual class: inhibitors | 0.2% of 360,000 active | AID 720542, 2013; active = well fitted inhibition curve with a large enough effect; inconclusive = small, poorly fitted or top-dose-only effect; inactive = no such curve, though single readings can be large or run the other way; note: nearly all actives have a fitted effect of over 45% in size
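AMA1 (3D7) with his tag at 25 nM final met compounds first, then biotinylated RON2 peptide at 25 nM; detection used donor plus acceptor beads, 10 µg/mL apiece, read by AlphaScreen after 30 min at room temperature.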
Lassa entry inh = qHTS for Inhibitors of binding or entry into cells for Lassa Virus; Lassa virus pseudotype entry inhibition, cell reporter; Potency, µM (highest dose often 37.9 µM), hits mostly inhibitors; 1.2% of 300,000 active; AID 540256, 2011; calls by dose curve; tested in HEK293 cells; note: nearly all actives have a fitted effect of over 50% in size
Shiga inhibitor = A qHTS for Small Molecule Inhibitors of Shiga Toxin; 9.2% of 290,000 active; Vero cells, Shiga toxin protein synthesis inhibition reporter; inhibition, % at 38.7 µM; AID 2315, 2010; in the data active = inhibition mostly above about 28%, no sharp cut-off; inactive = mostly below about 43%
Cycloheximide cs = Cycloheximide Counterscreen for Small Molecule Inhibitors of Shiga Toxin; 12% of 300,000 active; cell reporter, cycloheximide protein synthesis inhibition counterscreen; max response, %; in the data active = max response mostly above about 13%, no sharp cut-off; inactive = mostly below about 14%; note: read at 38.3 µM for the half of the compounds with a filed dose
Numbers stand for hits; n = inactive; u = inconclusive; x = no result given; + = active, no number; [ ] = dose if it differs, or a comment.

SMILES	Marburg entry inh	AMA1-RON2 inh	Lassa entry inh	Shiga inhibitor	Cycloheximide cs
CCN(Cc1cnn(C)c1)C(=O)c1cc(COc2ccc3c(c2)CCCC3)on1	x	n	x	n	n
Cc1cc(C)c(NC(=O)C2CCN(c3nc4ccccc4n4cccc34)CC2)c(C)c1	x	x	n	x	x
COc1ccc(-c2ccc3nncn3c2)cn1	x	n	x	x	x
N#C/C(=C\c1cccc([N+](=O)[O-])c1)c1ccccn1	u	n	n	54.6	28.0
CN(C)c1ccc(C2CNC(c3ccc(Cl)c([N+](=O)[O-])c3)c3[nH]c4ccccc4c32)cc1 (centres undefined)	x	20µM	x	n	n
Cc1cccc(S(=O)(=O)Nc2ccc(-c3cn4ccccc4n3)cc2)c1	n	n	u	n	13
CCn1nccc1NC(=O)c1csc([C@@H]2C[C@H](O)[C@@H](CO)O2)n1	x	n	x	x	x
Cc1oc2ccc(OCc3ccccc3Cl)cc2c1C(=O)O	x	n	x	n	n
COc1ccc(C=Nc2cccnc2N)cc1	n	n	n	x	24.0
Cc1ccccc1NC(=O)C1CCN(C(=O)c2cnn(-c3ccccc3)c2-n2cccc2)CC1	u	x	n	x	x
COc1ccc(NC(=O)CCCc2nnc3n(C(C)C)c(=O)c4sccc4n23)cc1Cl	x	x	n	x	x
O=C(CCNc1cccc(Cl)c1)c1cccs1	n	n	n	57	33
COc1ccc(NC(=O)Cn2c(=O)n(Cc3ccco3)c(=O)c3sc4ccccc4c32)cc1Cl	n	x	n	x	x
O=S(=O)(c1ccc(F)cc1)N1CCCN(c2nccc(C(F)(F)F)n2)CC1	x	n	x	n	n
CCCn1c2ccccc2c2cnn(CC(=O)Nc3ccc(C)cc3Br)c(=O)c21	x	x	n	x	x
Cc1oc2ccc(O)cc2c1C(=O)c1ccc([N+](=O)[O-])cc1	n	n	n	n	n
Cn1ccsc1=NC(=O)c1ccc(CS(C)(=O)=O)cc1	u	n	n	38.7	n
COc1cc(CNc2ccc3[nH]c(=O)[nH]c3c2)ccc1OCc1ccc(F)cc1	x	n	x	36	31
CCOC(=O)N/N=C\c1cccc(OC)c1	n	n	n	72	42
Nc1ncnc2c1ncn2C1C=C(CO)C(O)C1O (centres undefined)	u	n	0.25µM	x	x
Cc1nc2cc(N3CCCCC3)c(NC(=O)c3cccnc3)cc2c(=O)n1Cc1ccccc1	n	n	n	n	n
COc1ccc(CNC(=O)C2CCN(C(=O)c3cccc(Cl)c3)CC2)cc1	n	n	n	n	n
CCc1ccc(-n2nc3cc(C)c(N)cc3n2)cc1	x	n	x	142	57
CSc1ccc(CCNC(=O)Cn2c(C)c3cnn(-c4ccccc4)c(=O)c3c2C)cc1	u	x	n	x	x
O=[N+]([O-])c1ccc(C=Nc2cccc3ccccc23)s1	u	n	u	n	n
SMILES	Marburg entry inh	AMA1-RON2 inh	Lassa entry inh	Shiga inhibitor	Cycloheximide cs
CCS(=O)(=O)N1Cc2ccccc2CC1C(=O)Nc1ccc(C)cc1 (centres undefined)	n	n	n	n	n
c1ccc(-c2nnc(NC3=NCCC3)o2)cc1	u	n	7.08µM	n	n
CC(C)(Cl)C1Cc2cc3ccc(=O)oc3cc2O1 (centres undefined)	n	n	n	47	31
COc1cccc(Cn2c(OC[C@H]3CCCO3)nc3c2c(=O)n(C)c(=O)n3C)c1	n	x	x	x	x
COC(=O)C1(C(=O)OC)c2ncccc2N(S(=O)(=O)c2ccc(C)cc2)C1CC(=O)c1ccccc1 (centres undefined)	x	n	x	x	x
COc1ccc(NS(=O)(=O)c2ccc3nc(COc4cccc5ccccc45)[nH]c3c2)cc1	14.6µM	n	u	n	n
COc1ccc(Cl)cc1NC(=O)CSc1nc2ccccc2nc1N1CCCCC1	u	x	n	x	x
C=C(C)COc1ccc(-c2n[nH]c(C)c2-c2ccc(Br)cc2)c(O)c1	u	n	0.37µM	n	n
COc1ccc2oc(-c3ccccc3[N+](=O)[O-])cc(=O)c2c1	n	n	x	81	41
CCOC(=O)c1c(C)nc2ccccc2c1-c1ccccc1	n	n	n	n	n
CCOc1ccc(-c2cc(C(=O)N3CCCC3)c3ccccc3n2)cc1	u	n	n	n	n
COc1cccc(C2c3cc4c(cc3OC(N3CCOCC3)C2C)OCO4)c1O (centres undefined)	n	n	u	x	x
O=C(CNCc1cccs1)NC12CC3CC(CC(C3)C1)C2	n	n	n	n	14
COc1ccc(-n2c(SCC(=O)NCc3ccco3)nc3sc4c(c3c2=O)CCN(C)C4)cc1	x	n	x	n	n
Cc1cc(Nc2ccccc2)c2c([N+](=O)[O-])cc(C)c(C)c2n1	u	u	n	n	n
C#CCNC(=O)[C@H]1C=C(OC)C(=O)C[C@H]2c3ccccc3C[C@]12C	n	x	x	x	x
CC(C)(C)n1ncc2c(=O)n(CC(=O)NCc3ccccc3Cl)cnc21	u	n	u	64	32
CCC(=O)OCn1nnc2ccccc2c1=O	n	n	x	n	n
CCN1CCC(NC(=O)Nc2cc(Cl)ccc2OC)CC1	7.1µM	n	n	n	n
COc1ccc(-c2cc(=O)c3c(O)c(OC)c(OC)c(OC)c3o2)cc1	n	n	n	x	x
Cc1ccc(NC(=O)CCc2ccc(C)o2)c(Br)c1	n	n	n	31	29
CC1(C(=O)NS(=O)(=O)Cc2ccccc2)CCN1C(=O)Cc1cc(F)ccc1F (centres undefined)	x	n	x	x	x
O=C(NCc1ccco1)Nc1ccc(OC(F)(F)F)cc1	n	n	x	n	18
O=C1CC(/C=C/c2ccc(Cl)cc2)=Nc2ccccc2N1	x	n	x	97	39
COc1ccc(OC)c(CNc2ncc(-c3cccc([N+](=O)[O-])c3)n2C)c1	x	14.1µM	x	n	n
SMILES	Marburg entry inh	AMA1-RON2 inh	Lassa entry inh	Shiga inhibitor	Cycloheximide cs
O=C(NCc1cccs1)c1csc([C@@H]2C[C@H](O)[C@@H](CO)O2)n1	x	n	x	x	x
FC(F)(F)c1ccc(CSc2ccccn2)cc1	n	n	n	53	19
COc1cccc(C(=O)O/N=C(\N)c2ccc(C)cc2)c1	x	n	x	83.4	57.1
c1ccc(-n2ncc3c(NCCCN4CCOCC4)ncnc32)cc1	u	n	u	148	34
COc1ccc(NC(=O)CC2S/C(=N\c3nccs3)N(C)C2=O)cc1 (centres undefined)	u	n	n	n	n
Cc1ccc(-c2noc(CNc3ccccc3)n2)cc1	u	n	n	64	37
COc1ccc2cc(-c3ccon3)ccc2c1	u	n	n	107	32
CCc1cc(-c2[nH]ncc2-c2ccc3c(c2)OCO3)c(O)cc1O	u	n	u	n	n
CC1=C(C(=O)NCc2ccc(Cl)cc2)C2(CCCCCC2)OC1=O	x	x	n	x	x
O=C1SC(SC(=Nc2ccccc2)Nc2ccccc2)C(=O)N1c1ccccc1 (centres undefined)	n	n	n	59.8	40.8
O=C(NCCSc1ccccn1)c1ccc(Cl)cc1Cl	u	n	n	n	n
CCCCCCN1C[C@@H](n2cc(-c3ccc(F)cc3)nn2)[C@H](O)C[C@H]1c1ccccc1	16µM	x	x	x	x
COCCNC(=O)c1ccc2c3n(nc2c1)-c1ccccc1CO3	x	n	x	41.4	30.2
N#Cc1ccsc1NC(=O)CCc1ccccc1	u	n	x	67.6	32.0
C/C(Cn1nc([N+](=O)[O-])cc1C)=N\NC(=O)c1cccc(Br)c1	n	n	n	n	30.9
CCOC(=O)c1sc(=NC(=O)c2c(F)cccc2F)n(C)c1C	x	n	x	81	39
